CYP2C19 inhib: blocks human cytochrome P450 2C19 | 96,000 tested, 21% active | inhibition, % at 5 µM | CYP2C19 Supersomes, luciferin-H EGE luminescence, 30 min | P33261 | AID 778;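 active = CYP2C19 inhibition above a set limit at 5 µM in the primary screen, cut at about 50% in these data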
CYP2C9 inhib: inhibitors of human CYP2C9. inhibition, % at 5 µM. P11712. 96,000 tested, 20% active. AID 777. CYP2C9 Supersomes, luciferin-H conversion, luminescence;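 active = blocking of liver enzyme CYP2C9 beyond about 50% at 5 µM, limit read from the data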
CYP2C19 activ: activators of human cytochrome P450 2C19; P33261; recombinant CYP2C19, luciferin-H EGE luminescence; active compounds read high; 0 = fully inhibited enzyme, 1 = untreated enzyme; activation factor at 5 µM; 96,000 tested, under 10 active; AID 1025;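 active = activation factor of at least 2 at 5 µM in the primary screen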
Cav3 T inh: blocks human Cav3.2 T-type calcium channel | Cav3.2-expressing cells, Fluo-4 calcium fluorescence FDSS; active compounds read low | B-score at 10 µM | 100,000 tested, 4% active | AID 449739;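 active = single-dose well whose peak fluorescence ratio is a statistical outlier from its plate by either plate-standardised score or position-corrected B-score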
Target sequence (O95180 whole entry, looked up): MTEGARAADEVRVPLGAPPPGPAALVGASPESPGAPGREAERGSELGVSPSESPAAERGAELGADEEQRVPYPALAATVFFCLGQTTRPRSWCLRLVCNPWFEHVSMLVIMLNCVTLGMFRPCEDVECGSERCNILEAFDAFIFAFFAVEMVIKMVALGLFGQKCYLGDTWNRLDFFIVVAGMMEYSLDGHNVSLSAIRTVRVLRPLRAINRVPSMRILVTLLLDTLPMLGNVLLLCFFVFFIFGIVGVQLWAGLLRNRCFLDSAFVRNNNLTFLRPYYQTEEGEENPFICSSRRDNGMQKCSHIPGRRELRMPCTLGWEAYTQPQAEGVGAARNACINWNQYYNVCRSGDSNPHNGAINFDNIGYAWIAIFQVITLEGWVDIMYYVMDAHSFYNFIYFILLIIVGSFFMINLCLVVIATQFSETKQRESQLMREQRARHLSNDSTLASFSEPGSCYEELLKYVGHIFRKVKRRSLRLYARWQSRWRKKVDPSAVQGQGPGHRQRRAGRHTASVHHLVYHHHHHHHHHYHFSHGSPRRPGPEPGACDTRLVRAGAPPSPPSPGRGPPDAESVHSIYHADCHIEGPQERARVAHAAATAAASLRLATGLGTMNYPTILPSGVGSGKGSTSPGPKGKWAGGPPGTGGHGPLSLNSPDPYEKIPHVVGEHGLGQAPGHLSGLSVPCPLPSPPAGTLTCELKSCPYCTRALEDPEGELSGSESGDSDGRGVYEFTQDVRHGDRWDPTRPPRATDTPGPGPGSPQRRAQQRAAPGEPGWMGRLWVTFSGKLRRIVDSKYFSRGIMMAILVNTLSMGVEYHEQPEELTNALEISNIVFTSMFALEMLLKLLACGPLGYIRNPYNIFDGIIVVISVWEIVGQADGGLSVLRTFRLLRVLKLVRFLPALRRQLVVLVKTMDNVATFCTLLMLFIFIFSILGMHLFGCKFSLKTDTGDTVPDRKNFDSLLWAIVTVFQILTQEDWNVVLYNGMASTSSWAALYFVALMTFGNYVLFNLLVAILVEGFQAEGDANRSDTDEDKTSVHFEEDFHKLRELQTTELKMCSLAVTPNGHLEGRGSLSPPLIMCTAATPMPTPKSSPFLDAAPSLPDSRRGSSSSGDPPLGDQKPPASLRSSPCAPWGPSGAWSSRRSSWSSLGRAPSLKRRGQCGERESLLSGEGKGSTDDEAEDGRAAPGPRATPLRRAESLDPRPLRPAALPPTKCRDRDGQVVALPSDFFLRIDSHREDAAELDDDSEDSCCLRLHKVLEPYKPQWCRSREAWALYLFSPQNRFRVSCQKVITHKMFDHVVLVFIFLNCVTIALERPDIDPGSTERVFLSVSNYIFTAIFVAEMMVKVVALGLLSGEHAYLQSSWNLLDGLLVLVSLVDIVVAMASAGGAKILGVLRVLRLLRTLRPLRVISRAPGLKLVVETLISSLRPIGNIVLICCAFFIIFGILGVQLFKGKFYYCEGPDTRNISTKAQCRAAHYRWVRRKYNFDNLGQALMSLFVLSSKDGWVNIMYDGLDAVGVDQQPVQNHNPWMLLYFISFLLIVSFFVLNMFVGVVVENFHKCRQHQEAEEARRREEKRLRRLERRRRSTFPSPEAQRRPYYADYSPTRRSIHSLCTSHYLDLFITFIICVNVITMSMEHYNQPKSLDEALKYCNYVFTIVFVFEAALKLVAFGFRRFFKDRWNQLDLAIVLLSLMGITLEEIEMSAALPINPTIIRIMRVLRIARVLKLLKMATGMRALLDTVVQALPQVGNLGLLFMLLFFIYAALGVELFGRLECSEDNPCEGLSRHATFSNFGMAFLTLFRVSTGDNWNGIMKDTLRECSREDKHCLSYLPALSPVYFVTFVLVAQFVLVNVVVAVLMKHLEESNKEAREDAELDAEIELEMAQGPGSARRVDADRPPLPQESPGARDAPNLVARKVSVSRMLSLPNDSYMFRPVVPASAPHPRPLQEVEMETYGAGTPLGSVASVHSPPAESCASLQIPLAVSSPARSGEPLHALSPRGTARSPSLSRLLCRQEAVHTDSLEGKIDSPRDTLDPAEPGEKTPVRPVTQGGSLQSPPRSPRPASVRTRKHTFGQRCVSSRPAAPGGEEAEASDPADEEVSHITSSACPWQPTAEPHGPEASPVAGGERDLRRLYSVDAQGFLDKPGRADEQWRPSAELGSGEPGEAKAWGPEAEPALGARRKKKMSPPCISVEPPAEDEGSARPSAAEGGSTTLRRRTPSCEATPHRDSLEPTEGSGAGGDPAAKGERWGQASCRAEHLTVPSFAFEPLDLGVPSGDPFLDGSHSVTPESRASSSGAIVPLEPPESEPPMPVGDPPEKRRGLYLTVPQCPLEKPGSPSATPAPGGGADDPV
CYP2C9 act: activators of human CYP2C9. 96,000 tested, 1.4% active. AID 1024. activation factor at 5 µM. recombinant CYP2C9, luciferin-H conversion, luminescence; active compounds read high; factor 1 = untreated enzyme, 0 = blocked;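 active = activation factor of 2 or more for CYP2C9 at a 5 µM dose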
Large screens that a line does not name were inactive. Sampled rows, rich in hits. Any-hit rate of the full collection: about 27%.

Cc1c(C(=O)NCC2CCCO2)oc2ccc(S(=O)(=O)N3CC(C)CC(C)C3)cc12 (stereo not given)	CYP2C9 inhib 59, Cav3 T inh -4
Cc1cccc2sc(NC(=O)Cn3cccc3)nc12	CYP2C9 inhib 56
Cc1cccc(NC(=O)c2ccccc2O)c1C	none
O=C(c1cccc(F)c1)N1CCN(C(=O)c2nn3cccnc3c2Cl)CC1	CYP2C19 inhib 58.5
CCOC(=O)C1CCN(S(=O)(=O)c2ccc(Br)c(OCC)c2)CC1	none
Cc1[nH]n(-c2ccccc2)c(=O)c1/C=N/n1c(C)nc2ccccc2c1=O	none
COc1ccccc1CNC(=O)COc1ccccc1OC	CYP2C19 inhib 97.2, CYP2C9 act 3.4
COc1ccc2c(c1)c1nnc(SCC(=O)N3C(C)CCCC3C)nc1n2C (stereo not given)	CYP2C9 inhib 66
CCOc1cc(NS(=O)(=O)c2ccc(NC(C)=O)cc2)c(OCC)cc1NC(=O)C(C)C	none
Cn1c(=O)c2c(SCC(=O)N3CCN(c4ccccc4)CC3)nc(C3CC3)nc2n(C)c1=O	none (no result: CYP2C19 inhib, CYP2C9 inhib, CYP2C19 activ, CYP2C9 act)
COc1ccc(N(CC(=O)NC2CCCC2)C(=O)c2ccc(N3CCCCC3)nc2)cc1	CYP2C9 inhib 78.2
Cn1cc(C(=O)Nc2cccc(F)c2)cn1	none
O=C(CCn1c(=S)[nH]c2ccccc2c1=O)NCC1CCCO1 (stereo not given)	Cav3 T inh -4.47
CCOC(=O)CSc1nc2c(sc3ccccc32)c(=O)n1CCCN1CCOCC1	CYP2C9 inhib 55
COC(=O)c1[nH]c2ccc(C)cc2c1NC(=O)CN1CCN(c2ccccc2)CC1	CYP2C19 inhib 89.6, CYP2C9 inhib 75.4
COc1ccc(N2CCN(CC(=O)Nc3ccc(-n4cnnn4)cc3)CC2)cc1	none (no result: CYP2C19 inhib, CYP2C9 inhib, CYP2C19 activ, CYP2C9 act)
CCOC(=O)Cn1nc(C)c(-c2ccccc2)c1N	none
COc1ccc(NC(=O)COc2ccccc2)c(OC)c1	CYP2C19 inhib 92, CYP2C9 inhib 84
COc1ccccc1-c1noc(-c2ccccc2)n1	CYP2C19 inhib 52.5 (no result: Cav3 T inh)
Cc1cc(C)n(C(=O)C2CCCN2S(=O)(=O)c2ccc(Cl)cc2)n1 (stereo not given)	none (no result: Cav3 T inh)
CC(C)OC(=O)NCN1C(=O)C2C3C=CC(C3)C2C1=O (stereo not given)	none
CCOC(=O)c1sc(NC(=O)Nc2ccc(Cl)cc2)nc1C	none
CCCn1c(=O)c2ccccc2n2c(SCCOc3ccc(Cl)cc3)nnc12	none
O=C(Cn1cnc2ccccc21)NC(c1ccccc1)c1ccccc1	none
CCOC(=O)C1CCN(C(C(=O)Nc2ccc3c(c2)OCCO3)c2ccccc2)CC1 (stereo not given)	CYP2C9 inhib 88.9
CCOC(=O)C1=C(C)NC(C)=C(C(=O)OCC)C1c1sccc1C	CYP2C19 inhib 56, CYP2C9 inhib 90
COCCn1c(N2CCN(c3ccc(OC)cc3)CC2)nc2c1c(=O)n(C)c(=O)n2C	CYP2C9 inhib 59.2
CC(C)(C)c1ccc(OCCC(=O)NC2=NCCS2)cc1	none
O=C(CSc1oc(-c2ccco2)nc1S(=O)(=O)c1ccccc1)NCC1CCCO1 (stereo not given)	none (no result: CYP2C19 inhib, CYP2C9 inhib, CYP2C19 activ, CYP2C9 act)
COc1ccc(CCNC(=O)CSc2ncn[nH]2)cc1	CYP2C19 inhib 52
CN(C)c1ccc(C(=S)N2CCOCC2)cc1Br	CYP2C9 act 2.4
Cc1n[nH]c(C)c1Cc1ccc(C(=O)O)cc1	none
COC(=O)C1=C(C)N(CCCC(=O)O)C(=O)NC1c1ccc(C#N)cc1 (stereo not given)	none (no result: CYP2C19 inhib, CYP2C9 inhib, CYP2C19 activ, CYP2C9 act)
CCOc1ccc(NCc2cc3c(C(C)(C)C)nn(-c4ccccc4)c3[nH]c2=O)cc1	CYP2C9 inhib 59
COc1ccc(-c2noc(CSc3nnc(Cc4ccccc4)n3-c3ccc(Cl)cc3)n2)cc1	CYP2C19 inhib 87, CYP2C9 inhib 80
O=C(Cc1ccccc1)Nc1cccc(-c2nnc(-c3ccco3)o2)c1	CYP2C19 inhib 84.4, CYP2C9 inhib 79.0
Cc1cc(SCNC(=O)c2ccccc2)ncn1	none
CC(=O)c1ccc(NC2=C(N3CCOCC3)C(=O)c3ccccc3C2=O)cc1	CYP2C19 inhib 61
COC(=O)c1c(CSc2ccc(C)c(C)c2)noc1C(=O)NCc1ccc(OC)cc1	CYP2C19 inhib 65, CYP2C9 inhib 75
CC(C)COP(=O)(c1ccc(N(C)C)cc1)C(O)c1ccccc1F (stereo not given)	none
COC(=O)c1ccc(-n2nnnc2SCc2nn[nH]n2)cc1	none
COC(=O)c1cc(Br)c(=O)n(CCN2CCCCC2)c1	none
COc1cc(O)oc1C=Nc1ccc(Oc2ccccc2)cc1	none
CC1CCN(S(=O)(=O)c2ccc(Cl)cc2Br)CC1	CYP2C19 inhib 68
O=C(NCc1ccc2c(c1)OCO2)c1ccc(-c2ccc(Cl)cc2)o1	CYP2C9 inhib 100
Cc1cc(C)nc(Sc2nc(Cl)nc(N(c3ccccc3)c3ccccc3)n2)n1	CYP2C19 inhib 67, CYP2C9 inhib 52
O=C(CSc1nnnn1-c1cccc2c1CCCC2)N1CCOCC1	CYP2C9 act 2.2
CCc1nc2ccccc2c(C(=O)OCCN2C(=O)c3ccccc3C2=O)c1C	CYP2C19 inhib 76.2, CYP2C9 inhib 57.1
Cc1cccc2c(SCC(=O)NCC3CCCO3)nc(-c3ccc(F)cc3)nc12 (stereo not given)	CYP2C19 inhib 51.5
COc1ccc(Cl)cc1Nc1nc(-c2sc(NC(=O)CC(C)C)nc2C)cs1	CYP2C9 inhib 51.9
COc1ccc(CN=C2Nc3ccccc3CS2)cc1	none
COc1ccc(S(=O)(=O)N2CCCCC2C(=O)O)cc1 (stereo not given)	none (no result: CYP2C19 inhib, CYP2C9 inhib, CYP2C19 activ, CYP2C9 act)
Cc1cc(C(=O)NCCCN2CCN(C3CCCCC3)CC2)n(-c2ccccc2)n1	none
O=C(CN1CCN(c2ccccn2)CC1)NC1CCCC1	none
Cc1ccc(Nc2nc(Oc3ccc(OCc4ccccc4)nn3)nc(N3CCOCC3)n2)cc1	CYP2C19 inhib 82, CYP2C9 inhib 77
O=C(COc1ccccc1)n1nc(-c2ccc(Cl)cc2)nc1NCc1ccco1	CYP2C19 inhib 69, CYP2C9 inhib 55
Cn1nnnc1SCC(=O)Nc1ccccc1C(=O)NCc1ccccc1	none
CC(=O)Nc1ccc(S(=O)(=O)n2cnc3ccccc32)cc1	none
COc1c(F)c(F)c(C(=O)Nc2ccc(N3CCN(Cc4ccccc4)CC3)cc2)c(F)c1F	CYP2C9 inhib 57.4
O=C1c2ccccc2N2C(=O)c3ccccc3C2N1Cc1ccco1 (stereo not given)	none
NCCCC[C@@H]1NC(=O)c2cc([N+](=O)[O-])cc(I)c2SC[C@@H](C(=O)NCC(N)=O)NC(=O)CNC1=O	none (no result: CYP2C19 inhib, CYP2C9 inhib, CYP2C19 activ, CYP2C9 act)
C[C@@H]1NC(=O)[C@H](CCC(N)=O)NC(=O)c2cc([N+](=O)[O-])cc(I)c2NCC[C@@H](C(N)=O)NC1=O	none (no result: CYP2C19 inhib, CYP2C9 inhib, CYP2C19 activ, CYP2C9 act)
COc1cc2c(cc1OC)C1=C(C#N)CN(CC(=O)O)CN1CC2	CYP2C9 inhib 57 (no result: Cav3 T inh)
CCOC(=O)CC(=O)CSc1nc(-c2cccnc2)ccc1C#N	none
COCCN1Cc2cccc(C(=O)Nc3cccnc3)c2C1=O	none
CCOc1ccc(Nc2nc(Cc3nnc(SCC(=O)NC4CCCCC4)n3C)cs2)cc1	CYP2C19 inhib 79.3, CYP2C9 inhib 91.0
Cc1cc(C)n(C(=O)CNC(=O)C2COc3ccccc3O2)n1 (stereo not given)	none (no result: CYP2C19 inhib, CYP2C9 inhib, CYP2C19 activ, CYP2C9 act)
O=C(OCn1nnc2ccccc2c1=O)C1COc2ccccc2O1 (stereo not given)	none
CN(C)C(=O)c1c2c(nc3ccccc13)-c1ccccc1CC2	none
